The full data set covers some 7,900 targets. This sample favours those with a hit. About 0.6% of all pairs of compound and target were hits.
Legend:
Assay in all cases: log2 fold change, soluble protein after heating vs DMSO (PISA); higher = thermal stabilisation; K562 cells, 10 uM, 30 min; active = over 0.2 and 3.5 SD of the protein, either way, in both replicates (recomputed)
[1] = compound: CS(=O)(=O)c1ccc(-c2cnc(N)c(C(=O)Nc3ccccc3)n2)cc1
Outline: (§1)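 Soluble protein was quantified by TMTpro 16plex LC-MS/MS after channel sums were equalised. It was obtained as the supernatant after 21,000xg for 90 min from pooled aliquots of K562 cells (2×10^6 cells/mL, 10 μM compound, 30 min) heated for 3 min across 48°C-58°C and extracted in PBS with 0.5% NP-40 at 4°C. Thermal stability values are relative to control samples and come from duplicates. They are given as log2 fold changes.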

[2] = compound: C[C@@H](Oc1cc(-c2cnn(C3CCNCC3)c2)cnc1N)c1c(Cl)ccc(F)c1Cl [crizotinib]
Outline: as §1

[3] = compound: C[C@@H]1COCCN1C2=NC(=NC(=C2)C3(CC3)S(=O)(=O)C)C4=C5C=CNC5=CC=C4
Outline: as §1

[4] = compound: C[C@H](C1=CC=C(C=C1)C(=O)NC2=C3C=CNC3=NC=C2)N
Outline: as §1

[5] = compound: C[C@H](Nc1ncnc2nc[nH]c12)c1cc2cccc(Cl)c2c(=O)n1-c1ccccc1 [duvelisib]
Outline: as §1

[6] = compound: Cc1cc(Nc2cc(CN3CCOCC3)c3nc(C)c(Cc4ccc(Cl)cc4F)n3n2)n[nH]1 [gandotinib]
Outline: as §1

[7] = compound: Cc1cc(Nc2cc(N3CCN(C)CC3)nc(Sc3ccc(NC(=O)C4CC4)cc3)n2)n[nH]1 [tozasertib]
Outline: as §1

[8] = compound: Cc1cc(SCc2sc(-c3ccc(C(F)(F)F)cc3)nc2C)ccc1OCC(=O)O
Outline: as §1

[9] = compound: Cc1ccc(-n2nc(C(C)(C)C)cc2NC(=O)Nc2ccc(OCCN3CCOCC3)c3ccccc23)cc1 [doramapimod]
Outline: as §1

[10] = compound: Cc1ccc(C(=O)N(CCCN)[C@@H](c2nc3cc(Cl)ccc3c(=O)n2Cc2ccccc2)C(C)C)cc1 [ispinesib]
Outline: as §1

[11] = compound: Cc1ccc(NC(=O)c2ccc(CN3CC[C@H](N(C)C)C3)c(C(F)(F)F)c2)cc1Nc1nccc(-c2cncnc2)n1 [bafetinib]
Outline: as §1

[12] = compound: Cc1cccc(CC(=O)N2CCc3c2ccc(-c2cn(C)c4ncnc(N)c24)c3F)n1
Outline: as §1

[13] = compound: Cc1cn(-c2cc(NC(=O)c3ccc(C)c(Nc4nccc(-c5cccnc5)n4)c3)cc(C(F)(F)F)c2)cn1 [nilotinib]
Outline: as §1

[14] = compound: Cc1nc(Nc2n[nH]c3c2CN(C(=O)N[C@H](CN(C)C)c2ccccc2)C3(C)C)c2sccc2n1
Outline: as §1

[15] = compound: Cc1nc(Nc2ncc(C(=O)Nc3c(C)cccc3Cl)s2)cc(N2CCN(CCO)CC2)n1 [dasatinib]
Outline: as §1

[16] = compound: Cc1ncc(-c2ccnc(Nc3ccc(S(C)(=O)=O)cc3)n2)n1C(C)C
Outline: as §1

[17] = compound: Cn1cc(-c2ccc3c(c2)CCN3C(=O)Cc2cccc(C(F)(F)F)c2)c2c(N)ncnc21
Outline: as §1

[18] = compound: Cn1cc(-c2ccc3nnc(C(F)(F)c4ccc5ncccc5c4)n3n2)cn1
Outline: as §1

[19] = compound: Cn1cncc1[C@@](N)(c1ccc(Cl)cc1)c1ccc2c(c1)c(-c1cccc(Cl)c1)cc(=O)n2C [tipifarnib]
Outline: as §1

[20] = compound: FC(F)(F)c1ccc(/C=C/c2nc(COc3ccc(CCCCn4ccnn4)cc3)co2)cc1 [mubritinib]
Outline: as §1

Measured: log2 fold change

ATP6V0A1 isoform 3 (UniProt Q93050)
Sequence of UniProt Q93050 (Q93050 whole entry, looked up): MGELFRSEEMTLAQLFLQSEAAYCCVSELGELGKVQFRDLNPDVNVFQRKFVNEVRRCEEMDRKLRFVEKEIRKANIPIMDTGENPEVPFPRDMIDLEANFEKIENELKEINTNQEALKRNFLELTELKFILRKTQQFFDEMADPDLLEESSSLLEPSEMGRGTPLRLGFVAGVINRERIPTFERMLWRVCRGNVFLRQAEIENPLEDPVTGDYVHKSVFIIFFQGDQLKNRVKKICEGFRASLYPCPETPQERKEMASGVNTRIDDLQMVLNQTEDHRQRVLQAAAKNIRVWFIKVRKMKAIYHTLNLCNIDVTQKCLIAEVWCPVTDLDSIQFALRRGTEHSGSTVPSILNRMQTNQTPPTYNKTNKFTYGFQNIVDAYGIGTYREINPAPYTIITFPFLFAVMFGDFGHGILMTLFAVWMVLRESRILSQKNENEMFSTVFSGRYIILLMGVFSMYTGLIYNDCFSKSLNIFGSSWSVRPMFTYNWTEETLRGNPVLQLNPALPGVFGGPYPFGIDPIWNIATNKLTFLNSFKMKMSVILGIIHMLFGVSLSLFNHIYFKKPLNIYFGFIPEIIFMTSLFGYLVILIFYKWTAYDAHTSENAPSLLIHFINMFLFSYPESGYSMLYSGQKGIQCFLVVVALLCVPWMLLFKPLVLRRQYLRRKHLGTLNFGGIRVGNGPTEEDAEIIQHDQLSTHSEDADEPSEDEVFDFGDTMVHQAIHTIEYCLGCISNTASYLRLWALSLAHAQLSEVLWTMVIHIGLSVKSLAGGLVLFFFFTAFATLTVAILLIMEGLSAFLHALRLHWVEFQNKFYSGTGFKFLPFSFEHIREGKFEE
active: [10] -0.446
inactive: [1] -0.041 | [2] -0.349 | [3] -0.27 | [4] 0.225 | [5] -0.093 | [6] 0.094 | [7] 0.073 | [8] 0.144 | [9] 0.152 | [11] -0.12 | [12] 0.153 | [13] -0.026 | [14] -0.029 | [15] 0.018 | [16] -0.079 | [17] -0.097 | [18] -0.098 | [19] 0.038 | [20] -0.026

ATG9A (UniProt Q7Z3C6)
Sequence of UniProt Q7Z3C6 (Q7Z3C6 whole entry, looked up): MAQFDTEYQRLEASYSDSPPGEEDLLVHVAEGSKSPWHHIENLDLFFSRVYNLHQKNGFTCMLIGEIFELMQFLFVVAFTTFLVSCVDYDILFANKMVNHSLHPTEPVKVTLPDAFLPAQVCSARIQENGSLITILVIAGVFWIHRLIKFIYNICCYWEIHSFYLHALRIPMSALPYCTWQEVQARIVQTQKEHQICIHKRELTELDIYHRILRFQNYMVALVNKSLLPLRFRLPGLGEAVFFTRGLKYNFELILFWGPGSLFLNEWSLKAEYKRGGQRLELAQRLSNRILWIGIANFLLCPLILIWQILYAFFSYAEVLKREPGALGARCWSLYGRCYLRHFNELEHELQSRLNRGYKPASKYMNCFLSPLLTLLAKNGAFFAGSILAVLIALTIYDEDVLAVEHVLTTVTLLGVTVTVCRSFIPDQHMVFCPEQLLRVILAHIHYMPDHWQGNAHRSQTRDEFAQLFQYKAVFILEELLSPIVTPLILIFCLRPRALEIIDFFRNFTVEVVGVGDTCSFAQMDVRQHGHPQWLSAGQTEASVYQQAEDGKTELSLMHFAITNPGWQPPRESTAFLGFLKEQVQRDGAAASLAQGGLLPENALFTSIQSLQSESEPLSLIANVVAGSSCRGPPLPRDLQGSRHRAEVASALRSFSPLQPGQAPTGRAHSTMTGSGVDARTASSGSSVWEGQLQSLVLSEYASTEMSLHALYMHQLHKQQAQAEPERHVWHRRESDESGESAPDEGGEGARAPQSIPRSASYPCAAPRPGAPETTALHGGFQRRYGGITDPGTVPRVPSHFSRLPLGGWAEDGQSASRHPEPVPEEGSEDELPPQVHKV
inactive: [1] 0.074 | [2] -0.11 | [3] 0.036 | [4] 0.036 | [5] 0.042 | [6] -0.062 | [7] 0.012 | [8] 0.069 | [9] -0.016 | [11] -0.048 | [12] -0.013 | [13] -0.04 | [14] -0.108 | [15] -0.046 | [16] -0.014 | [17] 0.06 | [18] -0.022 | [19] 0.168 | [20] 0.042
active: [10] -0.239

ALG3 (UniProt Q92685)
Sequence of UniProt Q92685 (Q92685 whole entry, looked up): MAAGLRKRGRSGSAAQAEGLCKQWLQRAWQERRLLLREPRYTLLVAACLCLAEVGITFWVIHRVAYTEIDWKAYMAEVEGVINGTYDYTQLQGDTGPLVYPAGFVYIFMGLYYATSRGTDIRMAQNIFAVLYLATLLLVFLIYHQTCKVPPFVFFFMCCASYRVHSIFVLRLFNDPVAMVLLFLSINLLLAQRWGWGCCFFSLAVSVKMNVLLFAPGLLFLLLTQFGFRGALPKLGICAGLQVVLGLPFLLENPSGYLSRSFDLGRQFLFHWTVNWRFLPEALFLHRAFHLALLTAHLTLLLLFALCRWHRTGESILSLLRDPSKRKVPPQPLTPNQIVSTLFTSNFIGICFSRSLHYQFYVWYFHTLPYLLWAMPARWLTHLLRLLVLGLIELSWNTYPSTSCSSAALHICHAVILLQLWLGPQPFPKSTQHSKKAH
inactive: [1] -0.067 | [2] 0.087 | [3] 0.001 | [4] -0.077 | [5] 0.057 | [6] -0.107 | [7] -0.019 | [8] 0.049 | [9] 0.006 | [10] -0.086 | [11] -0.047 | [12] 0.075 | [13] 0.002 | [14] 0.021 | [15] 0.031 | [16] 0.017 | [17] -0.065 | [18] 0.013 | [19] -0.062 | [20] 0.006

ACSL5 isoform 3 (UniProt Q9ULC5)
Sequence of UniProt Q9ULC5 (Q9ULC5 whole entry, looked up): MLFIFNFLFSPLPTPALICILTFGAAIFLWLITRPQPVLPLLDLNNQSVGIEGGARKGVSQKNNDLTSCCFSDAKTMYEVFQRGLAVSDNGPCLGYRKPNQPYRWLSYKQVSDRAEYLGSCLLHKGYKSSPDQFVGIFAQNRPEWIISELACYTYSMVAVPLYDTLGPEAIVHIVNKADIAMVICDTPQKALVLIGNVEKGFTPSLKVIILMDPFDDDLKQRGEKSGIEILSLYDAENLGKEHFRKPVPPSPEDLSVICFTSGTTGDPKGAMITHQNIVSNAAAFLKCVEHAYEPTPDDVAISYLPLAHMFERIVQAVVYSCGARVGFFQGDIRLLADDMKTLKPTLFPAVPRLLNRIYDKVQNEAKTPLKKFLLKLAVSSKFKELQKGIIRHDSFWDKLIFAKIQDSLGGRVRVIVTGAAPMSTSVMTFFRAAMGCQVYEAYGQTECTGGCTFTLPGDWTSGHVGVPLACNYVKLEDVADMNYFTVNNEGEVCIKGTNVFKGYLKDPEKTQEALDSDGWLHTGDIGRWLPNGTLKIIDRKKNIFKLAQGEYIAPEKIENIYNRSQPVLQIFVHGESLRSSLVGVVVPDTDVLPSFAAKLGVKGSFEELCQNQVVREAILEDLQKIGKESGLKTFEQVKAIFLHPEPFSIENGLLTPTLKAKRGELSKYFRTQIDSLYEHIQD
inactive: [1] -0.014 | [2] -0.146 | [3] 0.11 | [4] 0.009 | [5] -0.024 | [6] 0.021 | [7] -0.076 | [8] -0.033 | [9] 0.059 | [10] -0.316 | [12] -0.01 | [13] -0.055 | [14] -0.06 | [15] 0.062 | [16] 0.012 | [17] 0.066 | [18] 0.007 | [19] 0.043 | [20] -0.018
active: [11] -0.271

ARMC10 (UniProt Q8N2F6)
Sequence of UniProt Q8N2F6 (Q8N2F6 whole entry, looked up): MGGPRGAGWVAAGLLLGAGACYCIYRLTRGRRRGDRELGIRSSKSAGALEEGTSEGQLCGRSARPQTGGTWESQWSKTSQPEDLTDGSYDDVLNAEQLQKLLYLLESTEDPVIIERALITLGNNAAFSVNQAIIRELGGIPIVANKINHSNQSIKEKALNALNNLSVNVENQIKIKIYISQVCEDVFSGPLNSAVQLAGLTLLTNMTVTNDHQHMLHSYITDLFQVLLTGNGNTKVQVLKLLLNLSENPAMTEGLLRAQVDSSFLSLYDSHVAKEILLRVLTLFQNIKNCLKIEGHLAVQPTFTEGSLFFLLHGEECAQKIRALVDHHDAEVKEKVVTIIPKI
inactive: [1] 0.002 | [2] -0.04 | [3] 0.016 | [4] 0.006 | [5] 0.033 | [6] -0.09 | [7] 0.065 | [8] 0.108 | [9] 0.018 | [10] 0.027 | [11] 0.046 | [12] 0.015 | [13] -0.063 | [14] -0.034 | [15] -0.125 | [16] -0.012 | [17] -0.052 | [18] -0.115 | [19] 0.001 | [20] -0.096

ALG5 (UniProt Q9Y673)
Sequence of UniProt Q9Y673 (Q9Y673 whole entry, looked up): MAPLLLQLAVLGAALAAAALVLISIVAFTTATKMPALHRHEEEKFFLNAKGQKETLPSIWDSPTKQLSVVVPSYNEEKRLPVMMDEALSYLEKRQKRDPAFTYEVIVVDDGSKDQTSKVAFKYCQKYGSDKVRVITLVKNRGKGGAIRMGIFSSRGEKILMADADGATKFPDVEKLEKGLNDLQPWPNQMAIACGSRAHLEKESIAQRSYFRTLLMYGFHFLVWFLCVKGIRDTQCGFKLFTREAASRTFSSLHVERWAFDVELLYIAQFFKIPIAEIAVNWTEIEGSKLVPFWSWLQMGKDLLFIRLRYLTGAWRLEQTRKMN
inactive: [1] 0.005 | [2] -0.045 | [3] 0.06 | [4] -0.065 | [5] 0.11 | [6] -0.084 | [7] -0.046 | [8] 0.045 | [9] -0.032 | [10] 0.001 | [11] 0.021 | [12] 0.067 | [13] 0.009 | [14] -0.123 | [15] -0.045 | [16] -0.121 | [17] 0.088 | [18] 0.059 | [19] -0.079 | [20] -0.055

BCCIP isoform 2 (UniProt Q9P287)
Sequence of UniProt Q9P287 (Q9P287 whole entry, looked up): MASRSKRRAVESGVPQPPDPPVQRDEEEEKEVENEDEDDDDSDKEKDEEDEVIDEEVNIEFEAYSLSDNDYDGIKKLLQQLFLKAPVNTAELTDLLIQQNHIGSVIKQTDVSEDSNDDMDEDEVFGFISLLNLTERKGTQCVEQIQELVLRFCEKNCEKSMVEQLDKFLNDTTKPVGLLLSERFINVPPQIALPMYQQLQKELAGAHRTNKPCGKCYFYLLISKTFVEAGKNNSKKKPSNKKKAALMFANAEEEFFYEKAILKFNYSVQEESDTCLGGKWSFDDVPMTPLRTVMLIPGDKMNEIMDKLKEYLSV
inactive: [1] -0.006 | [2] -0.012 | [3] 0 | [4] 0.062 | [5] 0.067 | [6] -0.047 | [7] 0 | [8] 0.011 | [9] -0.008 | [10] 0.059 | [11] 0.014 | [12] 0.021 | [13] -0.046 | [14] -0.029 | [15] -0.071 | [16] 0.017 | [17] -0.064 | [18] -0.007 | [19] -0.015 | [20] -0.023

AKAP8L (UniProt Q9ULX6)
Sequence of UniProt Q9ULX6 (Q9ULX6 whole entry, looked up): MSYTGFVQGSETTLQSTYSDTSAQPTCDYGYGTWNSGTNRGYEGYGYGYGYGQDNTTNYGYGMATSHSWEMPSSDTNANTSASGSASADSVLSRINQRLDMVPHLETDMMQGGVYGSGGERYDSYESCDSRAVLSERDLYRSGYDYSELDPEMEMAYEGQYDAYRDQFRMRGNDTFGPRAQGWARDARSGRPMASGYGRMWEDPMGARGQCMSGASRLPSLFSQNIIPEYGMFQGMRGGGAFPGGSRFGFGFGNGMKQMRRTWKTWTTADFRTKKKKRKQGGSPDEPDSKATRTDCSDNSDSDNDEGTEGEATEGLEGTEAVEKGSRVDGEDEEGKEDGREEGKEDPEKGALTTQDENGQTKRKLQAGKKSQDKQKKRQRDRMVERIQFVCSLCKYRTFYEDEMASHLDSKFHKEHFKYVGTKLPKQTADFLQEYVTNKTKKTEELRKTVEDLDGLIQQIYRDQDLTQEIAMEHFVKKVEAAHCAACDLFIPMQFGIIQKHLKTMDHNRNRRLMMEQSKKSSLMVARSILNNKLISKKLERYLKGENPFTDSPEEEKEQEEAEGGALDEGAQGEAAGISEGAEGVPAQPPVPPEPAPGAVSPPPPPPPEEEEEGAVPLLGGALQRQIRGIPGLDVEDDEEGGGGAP
inactive: [1] -0.036 | [2] -0.049 | [3] -0.066 | [4] -0.1 | [5] -0.03 | [6] -0.007 | [7] 0.039 | [8] 0.092 | [9] 0.047 | [10] -0.102 | [11] -0.078 | [12] -0.039 | [13] 0.044 | [14] -0.02 | [15] -0.161 | [16] -0.052 | [17] -0.036 | [18] -0.14 | [19] 0.039 | [20] 0.003

Reference: the supplement of paper PMC10849652
